In PubChem BioAssay AID1053 (University of Pittsburgh Molecular Library Screening Center, 2008):
“And” between values parts separate entries of the source, which are not always exact repeats. Equal entries are not always repeated.

Each molecule was assayed against Serine/threonine-protein kinase PLK1 (Homo sapiens) (UniProt P53350) (assay: Plk1 polo box domain binding inhibitors, SAR follow-up, biochemical, fluorescence polarization, purchased analogs (AID 1053)). Details: Plk1 PBD fluorescence polarization peptide binding; at 20 µM; hits give high values; call rule not given here.
Sequence of Serine/threonine-protein kinase PLK1 (Homo sapiens) (P53350 whole entry, looked up, the tested form may be a part): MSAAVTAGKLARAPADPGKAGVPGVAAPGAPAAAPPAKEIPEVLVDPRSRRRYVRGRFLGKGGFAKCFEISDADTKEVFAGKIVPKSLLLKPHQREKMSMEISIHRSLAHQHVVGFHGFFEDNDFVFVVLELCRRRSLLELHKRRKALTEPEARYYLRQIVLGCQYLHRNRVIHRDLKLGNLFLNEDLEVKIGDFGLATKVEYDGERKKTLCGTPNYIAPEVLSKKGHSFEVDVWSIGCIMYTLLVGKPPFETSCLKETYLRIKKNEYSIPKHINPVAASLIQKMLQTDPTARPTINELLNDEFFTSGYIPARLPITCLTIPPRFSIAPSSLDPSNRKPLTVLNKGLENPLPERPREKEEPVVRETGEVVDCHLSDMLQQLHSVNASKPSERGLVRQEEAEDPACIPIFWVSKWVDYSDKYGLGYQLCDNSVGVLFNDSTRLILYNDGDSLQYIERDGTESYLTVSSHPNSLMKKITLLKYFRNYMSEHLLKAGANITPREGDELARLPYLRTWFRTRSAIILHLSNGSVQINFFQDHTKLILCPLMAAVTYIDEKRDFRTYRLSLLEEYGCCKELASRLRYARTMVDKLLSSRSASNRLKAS

inhibition, inactive:
CC(=O)N(/C=C1\Sc2ccccc2C1=O)c1ccc(C)cc1 -201% and -215% and -234%
CC(=O)N(CN1C(=O)c2ccccc2C1=O)c1ccc(C)cc1 -31.4%
CCOc1ccc(-c2nc3c(=O)n(C)c(=O)nc-3n(C)n2)cc1OC 34.4%
CCOC(=O)c1ccc(NC(=O)C2CCCCC2C(=O)O)cc1 (stereo unspecified) -39.1%
CC(=O)N(/C=C1\Sc2ccccc2C1=O)c1cc(C(F)(F)F)ccc1Cl -73.4% and -36.2%
COC(=O)c1ccc(NC(=O)c2cc(-c3ccc(C)o3)nc3ccccc23)cc1 25.4%
CC(=O)N(CN1C(=O)c2ccccc2C1=O)c1cc(C)ccc1C -34.4%
CCOC(=O)c1ccc(N=Cc2c(O)n(Cc3ccccc3)c(=O)[nH]c2=O)cc1 -22.9%
Cn1c(=O)[nH]c2nnc(-c3ccc([N+](=O)[O-])cc3)nc2c1=O -49.9%
CCCOC(=O)c1ccc(NC(=O)c2ccc(C)c(I)c2)cc1 -23.6%
CCOC(=O)c1ccc(NC(=O)c2c(C)cc(=O)oc2C)cc1 -118%
Cn1c(=O)[nH]c2nnc(-c3ccc(Cl)cc3)nc2c1=O 28.8%
Cn1c(=O)[nH]c2nnc(-c3ccc(F)cc3)nc2c1=O -42.3%
Cc1ccc(-c2nnc3[nH]c(=O)n(C)c(=O)c3n2)cc1 -28.5% and -24.3%
O=C1NC(=O)C(=Cc2cc(Cl)c(OCc3ccc(C(=O)O)cc3)c(Cl)c2)C(=O)N1 -37.4%
CC(=O)N(/N=C1\Sc2ccccc2C1=O)c1ccc(C)cc1C 29.2%
CC(=O)Oc1ccccc1N(/C=C1/Sc2ccccc2C1=O)C(C)=O -290%
O=c1cc[nH]c2cc(N3CCOCC3)c(F)cc12 -49%
Cn1nc(-c2ccc(F)cc2)nc2c(=O)n(C)c(=O)nc1-2 3.86%
CCOC(=O)c1ccc(N=Cc2c(O)n(CC)c(=O)[nH]c2=O)cc1 -76.6%
CC(=O)N(CN1C(=O)c2cc(Cl)c(Cl)cc2C1=O)c1ccc(C)c(Cl)c1 -45.5%
COc1ccc(N(CN2C(=O)c3ccccc3C2=O)C(=O)C(F)(F)F)cc1 -44.5%
CCCOC(=O)c1ccc(NC(=O)c2ccc(OC)c([N+](=O)[O-])c2)cc1 -17.9%
CCOC(=O)c1ccc(N=Cc2c(O)n(-c3cccc(C)c3)c(=O)[nH]c2=O)cc1 -57.1%
Cn1c(=O)c2nc(-c3ccccc3)c(-c3ccccc3)nc2n(C)c1=O -30.5%
COc1cc(C=C2C(=O)NC(=O)NC2=O)ccc1OCc1ccc(Cl)cc1Cl -58.1%
Cc1ccccc1-c1nnc2[nH]c(=O)n(C)c(=O)c2n1 -8.49% and -8.27%
COc1ccc(-c2nnc3[nH]c(=O)n(C)c(=O)c3n2)cc1OC -22.8% and -20.3%
CCCCOC(=O)c1ccc(N=Cc2c(O)[nH]c(=O)[nH]c2=O)cc1 44.5%
CC1CN(c2cc3nccnc3cc2F)CC(C)O1 (stereo unspecified) -46.8%
CCOC(=O)c1ccc(NC(=O)c2cc(=O)[nH]c3ccccc23)cc1 -81.3%
CC(=O)N(/N=C1\Sc2ccccc2C1=O)c1ccc(Br)cc1 34.2%
COc1ccccc1N(CN1C(=O)c2ccccc2C1=O)C(C)=O -46.9%
CCN(CC)CCOC(=O)c1ccc(N=Cc2c(O)n(Cc3ccccc3)c(=O)[nH]c2=O)cc1 -220%
CCN(CC)CCOC(=O)c1ccc(N=Cc2c(O)n(C)c(=O)[nH]c2=O)cc1 -180%
CC(=O)Oc1c(Cl)c(N2CCOCC2)c(OC(C)=O)c2ccccc12 -39.3%
